Hits are enriched below; roughly 4.6% of the tested compounds scored in any of these assays.
Marburg entry inh: Marburg virus entry inhibition; Marburg virus pseudotyped entry inhibition, cell reporter; Potency, µM (series often up to 37.8 µM), without a hit: at the highest dose activity change, negative = inhibition, most hits filed as inhibitors; hit rate 1.8% among 300,000; calls by dose curve; tested in HEK293 cells
HCV inhibitor: HCV inhibition. AID 651820. Potency, µM (doses to about 41.8 µM), for inactives: top-dose activity change, negative = inhibition, actives largely listed as inhibitors. Huh7.5.1 HCVcc-Cre infection, luciferase reporter, 44 h. hit rate 3.4% among 340,000; active = well fitted inhibition curve with a large enough effect; inconclusive = small, poorly fitted or top-dose-only effect, or another doubt; inactive = no such curve, though single readings can be large or run the other way
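Reporter virus HCVcc-Cre (~0.5 moi) infects cells exposed to compound; seeding density 1,000 cells/well with 4 h settling beforehand. Luminescence, 15 sec read, taken 44 h post-infection following a 15 min RT substrate incubation.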
VACV Venus inh: inhibitors of vaccinia virus (Venus reporter) | Vaccinia virus Venus reporter expression, fluorescence | Potency, µM (doses to about 36.5 µM), for the others: top-dose activity change, negative = inhibition, actives largely listed as inhibitors | hit rate 0.46% among 330,000; calls by dose curve; tested in A549 cells; also: nearly all actives have a fitted effect of over 30% in size
VACV mCherry inh: vaccinia inhibition (mCherry reporter) | Potency, µM (series often up to 36.5 µM), without a hit: at the highest dose activity change, negative = inhibition, usual class: inhibitors | Vaccinia virus mCherry reporter infection, fluorescence | hit rate 0.63% among 310,000 | AID 720579; calls by dose curve; tested in A549 cells; also: nearly all actives have a fitted effect of over 35% in size
LASV entry inh: inhibitors of Lassa virus binding or cell entry; Potency, µM (top dose mostly 37.9 µM), without a hit: at the top dose activity change, negative = inhibition, most hits filed as inhibitors; hit rate 1.2% among 300,000; Lassa virus pseudotype entry inhibition, cell reporter; AID 540256; calls by dose curve; tested in HEK293 cells; also: nearly all actives have a fitted effect of over 50% in size
* = called active by the depositor; i = inactive; ? = inconclusive; · = no result shown; [ ] = another dose, or the depositor's remark. % is scaled to controls: 0 for no effect and ±100 for the full control effect; potency is read from the fitted curve at half-maximal effect.

SMILES | Marburg entry inh | HCV inhibitor | VACV Venus inh | VACV mCherry inh | LASV entry inh
Cc1ccc(NC(=O)CCN2CCN(C/C=C/c3ccccc3)CC2)cc1 | 8.91µM* | ? | ? | · | -29.6%
COc1ccc(CN2CCc3nc(SCC(=O)Nc4cc(C)cc(C)c4)[nH]c(=O)c3C2)cc1 | 16.9%[46.1 µM] | · | -1.8% | -12.2% | 11.0%[46.1 µM]
O=C(N/N=C/c1ccc([N+](=O)[O-])s1)C(O)c1ccccc1 (centres undefined) | -11.3% | 7.08µM* | · | · | ?
Cc1cccc(NC(=O)N2CC=C(c3c[nH]c4ccccc34)CC2)c1C | · | · | -4.2% | -16.3% | 24.1%[46.1 µM]
CCOC(=O)CSC1=NC(=O)/C(=C/c2ccc(Br)cc2)S1 | 7.7%[46.1 µM] | 6.4% | -13.0% | -2.1% | 5.4%
CN(C)S(=O)(=O)N1CCC(Oc2ccc(C(=O)NC3CCCCC3)cc2)CC1 | 20.1%[46.1 µM] | -9.1% | -14.4% | -21.1% | -15.0%
COc1cc2c(cc1NC(=O)c1cccc(F)c1)CCCC2 | 19.8% | ? | -21.2% | -2.3% | -2.1%
Cc1cc(C)c2c(=O)cc(C(=O)NCc3ccc(S(N)(=O)=O)cc3)oc2c1 | 16.5%[46.1 µM] | · | -2.3% | 3.0% | 24.7%[46.1 µM]
COC(=O)N/N=C/c1ccc([N+](=O)[O-])s1 | ? | ? | ? | -20.3% | ?
CCCCC#Cc1nc(NC)c2ncn([C@@H]3O[C@H](CO)[C@@H](O)[C@H]3O)c2n1 | 8.8% | · | · | · | ?
COc1ccc2c(=O)c(C(=O)NCCc3ccc(OC)c(OC)c3)c[nH]c2c1 | 7.3µM* | -27.3% | · | · | ?
O=C(Cn1c(=O)c2cccn2c2cccnc21)N1CCN(c2ccc(Cl)cc2)CC1 | · | 12.6µM* | · | · | ·
CCCCC(=O)N1CCCC(c2nc(-c3cccc(OC)c3)no2)C1 (centres undefined) | · | -6.6% | -11.3% | i | ·
CCOC(=O)C1(c2ccccc2)CCN(CCC(=O)Nc2ccc(OC)cc2)CC1 | · | · | ? | -8.8% | ·
Cc1ccc(-c2cc(C(=O)N/N=C/c3c(C)nn(-c4ccccc4)c3C)n[nH]2)s1 | ? | 8.91µM* | · | · | 8.2µM*
COc1cc(/C=N/NC(=O)Cc2ccccc2)ccc1Oc1ccc([N+](=O)[O-])cc1[N+](=O)[O-] | 1.8% | 14.1µM* | · | · | 9.2%
Cc1ccc(Nc2nc3ccccc3n3cnnc23)cc1C | 2.0%[46.1 µM] | 4.8% | -5.5% | -13.0% | -20.4%[46.1 µM]
COc1ccc(-c2noc(C3CCCN(C(=O)c4ccc(C)cc4)C3)n2)cc1 (centres undefined) | ? | 12.6µM* | -21.1% | i | ?
O=C(Nc1ccccc1)N1CCC(c2nc(-c3ccc(S(=O)(=O)N4CCOCC4)cc3)no2)CC1 | ? | 10µM* | · | · | ?
CC(=O)O[C@@H]1C[C@H]2C(C)(C)C(=O)C=C[C@]2(C)[C@H]2CC[C@@]3(C)[C@H](c4ccoc4)OC(=O)[C@H]4O[C@]43[C@@]21C | ? | ? | ? | 7.94µM* | 18.4µM*
COc1ccccc1-n1c(=O)c(C#N)c(-c2ccc([N+](=O)[O-])cc2)c2cc(C(=O)c3cc(F)ccc3O)cnc21 | 4.1%[46.1 µM] | 9.5% | -10.3% | -14.4% | ?
CN1C(=O)/C(=C\c2ccccc2F)Sc2ccc(C(=O)NC3CCN(Cc4ccccc4)CC3)cc21 | · | 3.98µM* | · | · | ·
CCOc1ccccc1/C=N/OCC(=O)NCc1ccc(F)cc1 | -15.5%[46.1 µM] | 3.98µM* | -2.9% | -13.3% | ·
CCc1ccc(CNC(=O)CCCn2c(=O)c3cccn3c3cccnc32)cc1 | · | 10µM* | · | · | ·
COc1ccc(OC)c(S(=O)(=O)N2CCN(c3ccc(F)cc3)CC2)c1 | · | -6.1% | · | · | ·
SMILES | Marburg entry inh | HCV inhibitor | VACV Venus inh | VACV mCherry inh | LASV entry inh
COC(=O)N[C@H](C(C(=O)OC)=C(C)NCc1ccccc1)c1ccc(Cl)cc1 | -16.7%[14.2 µM] | · | · | · | ·
CC(C)=CCCC(C)=CCON=C1C[C@@H](O)[C@@H](O)[C@@H]2[C@H]3C(=O)N(Cc4ccc5c(c4)OCO5)C(=O)[C@@H]3CC[C@H]12 | -16.6%[14.2 µM] | · | · | · | ?
Cc1ccc(C)c(-c2cc(C(=O)Nc3sc(C)c(C)c3C(N)=O)c3ccccc3n2)c1 | ? | 11.2µM* | · | · | ?
Cc1nn(CC(=O)N2CCN(c3ccccc3)CC2)c(=O)c2cc3cc(F)ccc3n12 | 5.1%[46.1 µM] | · | -0.9% | -5.2% | ·
CN1CCC(Oc2ccccc2Sc2ccccc2)CC1 | 10.3µM* | ? | ? | ? | 8.2µM*
COc1ccc(NC(=O)C(=O)NCC(c2ccc3c(c2)OCO3)N2CCN(C)CC2)cc1 (centres undefined) | · | · | -14.9% | -14.2% | -28.2%[46.1 µM]
CN1CCC(OC(c2ccccc2)c2ccccc2)CC1 | ? | -27.0% | -8.6% | i | ?
COc1cc(NC(=O)c2ccc(Cl)cc2)c(OC)cc1NC(=O)CN1CCOCC1 | ? | -10.7% | -13.7% | · | ?
CCC(C)NCCOCCOc1ccc(Cl)c2ccccc12 (centres undefined) | ? | ? | 28.2µM* | ? | ?
O=C(NCc1ccccc1CN1CCCC1)c1cc2cc(Cl)ccc2o1 | · | 10µM* | · | · | ·
COc1ccc(Nc2nc3ccccc3n3cnnc23)cc1 | -0.8% | 20µM* | -12.4% | -14.2% | 15.5%[14.3 µM]
COc1ccc(/C=N/NC(=S)Nc2ccccc2[N+](=O)[O-])cc1O | ? | ? | ? | -22.3% | 23.1µM*
[O-]c1ccccc1-[n+]1c(-c2ccccc2)cc(-c2ccccc2)cc1-c1ccccc1 | · | 6.31µM* | -26.6% | -29.2% | ·
Cc1ccc(NC(=O)c2cc([N+](=O)[O-])ccc2N2CCOCC2)cc1C | 7.08µM* | -22.4% | -13.0% | -17.1% | -14.2%[46.1 µM]
CCOC(=O)c1ccc(NC(=O)Cn2ncc(Cl)c(Cl)c2=O)cc1 | 3.16µM* | ? | ? | ? | ?
C=CC[C@@H]1C=C[C@@H](Oc2ccc(OC)cc2)[C@H](CO)O1 | -14.9%[14.2 µM] | · | · | · | ·
COc1ccc(NC(=O)C2SC(=S)N=C2N)cc1 (centres undefined) | 9.0% | · | · | · | ·
C=CCCN1C(=O)NC(c2ccccc2)C(C(C)=O)=C1C (centres undefined) | 28.5%[14.2 µM] | · | · | · | ·
O=C(NCC(c1cccnc1)N1CCc2ccccc2C1)C(=O)Nc1ccc(F)cc1F (centres undefined) | · | · | -13.6% | -17.8% | 2.2%[46.1 µM]
CCc1ccc(NC(=O)c2sc3nc(C)cc(C)c3c2NC(=O)c2ccccc2)cc1 | 19.6%[46.1 µM] | · | -7.5% | -1.2% | 7.4%[46.1 µM]
Cc1nc2cc(NS(=O)(=O)c3ccccc3F)ccc2s1 | · | -12.4% | -9.9% | -20.2% | ·
CCOC(=O)c1c(C)oc2ncnc(Nc3cc(Cl)ccc3OC)c12 | · | · | -7.1% | -14.5% | ?
CC(NC(=O)c1ccc(F)cc1)C(c1cccs1)N1CCN(C)CC1 (centres undefined) | -2.2% | -13.0% | -14.7% | -6.0% | -24.6%[14.3 µM]
CCC(C)Sc1cc(-c2nc3ccc(C)cn3c2NCc2ccccc2)ccc1OC (centres undefined) | · | 10µM* | ? | 10µM* | ·
Cc1ccc2c(c1)[C@@H]1CN(C)CC[C@@H]1N2C(=O)Nc1cccc(C(F)(F)F)c1 | ? | 10µM* | · | · | -6.5%
COCC(C)n1c(SCc2cc(=O)n3cc(C)ccc3n2)nc2ccccc2c1=O (centres undefined) | 5.01µM* | ? | 3.7% | -10.4% | 6.31µM*
O=C(CCCc1ccccc1)Nc1ccc2c(c1)OCCO2 | ? | -13.9% | -2.3% | -7.9% | 8.91µM*
CN(C)c1ccc(C(CNS(=O)(=O)c2ccc(Br)cc2)N2CCCC2)cc1 (centres undefined) | · | · | -14.2% | -20.6% | -18.3%[46.1 µM]
